Experimental data: article PMC12529666, “Dysregulation of AGO2-miRNA dynamics underlies the AGO2-associated Lessel–Kreienkamp syndrome”

B1: GCACTCCG (ssRNA)
RNA 1: GAGUUCUACAGUCCGACGAUCCCAACGCACUCCGCACCUGGAAUUCUCGGGUGCCAA
RNA 2: UGGAGUGUGACAAUGGUGUUUG
DNA 1: GATCGTCGGACTGTAGAACTC
DNA 2: TTGGCACCCGAGAATTCCA
modifications: constant regions annealed to DNA blockers; guide miR-122 5' phosphate
B2: GTGCTCCA (ssRNA)
RNA 1: GAGUUCUACAGUCCGACGAUCCCAACGUGCUCCACACCUGGAAUUCUCGGGUGCCAA
RNA 2: UGGAGUGUGACAAUGGUGUUUG
DNA 1: GATCGTCGGACTGTAGAACTC
DNA 2: TTGGCACCCGAGAATTCCA
modifications: constant regions annealed to DNA blockers; guide miR-122 5' phosphate
B3: ACACCCTA (ssRNA)
RNA 1: GAGUUCUACAGUCCGACGAUCCCAACACACCCUACACCUGGAAUUCUCGGGUGCCAA
RNA 2: UGGAGUGUGACAAUGGUGUUUG
DNA 1: GATCGTCGGACTGTAGAACTC
DNA 2: TTGGCACCCGAGAATTCCA
modifications: constant regions annealed to DNA blockers; guide miR-122 5' phosphate
B4: GCACTCTA (ssRNA)
RNA 1: GAGUUCUACAGUCCGACGAUCCCAACGCACUCUACACCUGGAAUUCUCGGGUGCCAA
RNA 2: UGGAGUGUGACAAUGGUGUUUG
DNA 1: GATCGTCGGACTGTAGAACTC
DNA 2: TTGGCACCCGAGAATTCCA
modifications: constant regions annealed to DNA blockers; guide miR-122 5' phosphate
B5: GCATTCCA (ssRNA)
RNA 1: GAGUUCUACAGUCCGACGAUCCCAACGCAUUCCACACCUGGAAUUCUCGGGUGCCAA
RNA 2: UGGAGUGUGACAAUGGUGUUUG
DNA 1: GATCGTCGGACTGTAGAACTC
DNA 2: TTGGCACCCGAGAATTCCA
modifications: constant regions annealed to DNA blockers; guide miR-122 5' phosphate
B6: GTATTCCA (ssRNA)
RNA 1: GAGUUCUACAGUCCGACGAUCCCAACGUAUUCCACACCUGGAAUUCUCGGGUGCCAA
RNA 2: UGGAGUGUGACAAUGGUGUUUG
DNA 1: GATCGTCGGACTGTAGAACTC
DNA 2: TTGGCACCCGAGAATTCCA
modifications: constant regions annealed to DNA blockers; guide miR-122 5' phosphate
B7: ATGTCCCA (ssRNA)
RNA 1: GAGUUCUACAGUCCGACGAUCCCAACAUGUCCCACACCUGGAAUUCUCGGGUGCCAA
RNA 2: UGGAGUGUGACAAUGGUGUUUG
DNA 1: GATCGTCGGACTGTAGAACTC
DNA 2: TTGGCACCCGAGAATTCCA
modifications: constant regions annealed to DNA blockers; guide miR-122 5' phosphate
B8: GCACCCCA (ssRNA)
RNA 1: GAGUUCUACAGUCCGACGAUCCCAACGCACCCCACACCUGGAAUUCUCGGGUGCCAA
RNA 2: UGGAGUGUGACAAUGGUGUUUG
DNA 1: GATCGTCGGACTGTAGAACTC
DNA 2: TTGGCACCCGAGAATTCCA
modifications: constant regions annealed to DNA blockers; guide miR-122 5' phosphate
B9: ATACTTCA (ssRNA)
RNA 1: GAGUUCUACAGUCCGACGAUCCCAACAUACUUCACACCUGGAAUUCUCGGGUGCCAA
RNA 2: UGGAGUGUGACAAUGGUGUUUG
DNA 1: GATCGTCGGACTGTAGAACTC
DNA 2: TTGGCACCCGAGAATTCCA
modifications: constant regions annealed to DNA blockers; guide miR-122 5' phosphate
B10: ATACTTTA (ssRNA)
RNA 1: GAGUUCUACAGUCCGACGAUCCCAACAUACUUUACACCUGGAAUUCUCGGGUGCCAA
RNA 2: UGGAGUGUGACAAUGGUGUUUG
DNA 1: GATCGTCGGACTGTAGAACTC
DNA 2: TTGGCACCCGAGAATTCCA
modifications: constant regions annealed to DNA blockers; guide miR-122 5' phosphate
B11: ACGCTCCA (ssRNA)
RNA 1: GAGUUCUACAGUCCGACGAUCCCAACACGCUCCACACCUGGAAUUCUCGGGUGCCAA
RNA 2: UGGAGUGUGACAAUGGUGUUUG
DNA 1: GATCGTCGGACTGTAGAACTC
DNA 2: TTGGCACCCGAGAATTCCA
modifications: constant regions annealed to DNA blockers; guide miR-122 5' phosphate
B12: GCACTCTG (ssRNA)
RNA 1: GAGUUCUACAGUCCGACGAUCCCAACGCACUCUGCACCUGGAAUUCUCGGGUGCCAA
RNA 2: UGGAGUGUGACAAUGGUGUUUG
DNA 1: GATCGTCGGACTGTAGAACTC
DNA 2: TTGGCACCCGAGAATTCCA
modifications: constant regions annealed to DNA blockers; guide miR-122 5' phosphate
B13: GCACTTCA (ssRNA)
RNA 1: GAGUUCUACAGUCCGACGAUCCCAACGCACUUCACACCUGGAAUUCUCGGGUGCCAA
RNA 2: UGGAGUGUGACAAUGGUGUUUG
DNA 1: GATCGTCGGACTGTAGAACTC
DNA 2: TTGGCACCCGAGAATTCCA
modifications: constant regions annealed to DNA blockers; guide miR-122 5' phosphate
B14: ATGCTTCA (ssRNA)
RNA 1: GAGUUCUACAGUCCGACGAUCCCAACAUGCUUCACACCUGGAAUUCUCGGGUGCCAA
RNA 2: UGGAGUGUGACAAUGGUGUUUG
DNA 1: GATCGTCGGACTGTAGAACTC
DNA 2: TTGGCACCCGAGAATTCCA
modifications: constant regions annealed to DNA blockers; guide miR-122 5' phosphate
B15: ATATTTCA (ssRNA)
RNA 1: GAGUUCUACAGUCCGACGAUCCCAACAUAUUUCACACCUGGAAUUCUCGGGUGCCAA
RNA 2: UGGAGUGUGACAAUGGUGUUUG
DNA 1: GATCGTCGGACTGTAGAACTC
DNA 2: TTGGCACCCGAGAATTCCA
modifications: constant regions annealed to DNA blockers; guide miR-122 5' phosphate
B16: ATGTTCCA (ssRNA)
RNA 1: GAGUUCUACAGUCCGACGAUCCCAACAUGUUCCACACCUGGAAUUCUCGGGUGCCAA
RNA 2: UGGAGUGUGACAAUGGUGUUUG
DNA 1: GATCGTCGGACTGTAGAACTC
DNA 2: TTGGCACCCGAGAATTCCA
modifications: constant regions annealed to DNA blockers; guide miR-122 5' phosphate
B17: GCGTCTCA (ssRNA)
RNA 1: GAGUUCUACAGUCCGACGAUCCCAACGCGUCUCACACCUGGAAUUCUCGGGUGCCAA
RNA 2: UGGAGUGUGACAAUGGUGUUUG
DNA 1: GATCGTCGGACTGTAGAACTC
DNA 2: TTGGCACCCGAGAATTCCA
modifications: constant regions annealed to DNA blockers; guide miR-122 5' phosphate
B18: GTATCCCA (ssRNA)
RNA 1: GAGUUCUACAGUCCGACGAUCCCAACGUAUCCCACACCUGGAAUUCUCGGGUGCCAA
RNA 2: UGGAGUGUGACAAUGGUGUUUG
DNA 1: GATCGTCGGACTGTAGAACTC
DNA 2: TTGGCACCCGAGAATTCCA
modifications: constant regions annealed to DNA blockers; guide miR-122 5' phosphate
B19: GTGCTCCG (ssRNA)
RNA 1: GAGUUCUACAGUCCGACGAUCCCAACGUGCUCCGCACCUGGAAUUCUCGGGUGCCAA
RNA 2: UGGAGUGUGACAAUGGUGUUUG
DNA 1: GATCGTCGGACTGTAGAACTC
DNA 2: TTGGCACCCGAGAATTCCA
modifications: constant regions annealed to DNA blockers; guide miR-122 5' phosphate

The binders below were run against AGO2 WT (phosphosite mutant background) (Homo sapiens, UniProt Q9UKV8 1-859, S387D;S824A;S828D;S831D;S834A) (assay: RNA Bind-n-Seq (nitrocellulose filter binding and sequencing); miR-122 guide loaded in AGO2; 60 min incubation; 30 mM Tris pH 8.0, 100 mM potassium acetate, 2 mM magnesium acetate, 0.5 mM TCEP, 0.005% NP-40, 0.01 mg/ml yeast tRNA; 3 nM AGO2-miR-122, 100 nM RNA library; 60; high values mean tight binding). Settings: protein: recombinant; tags: His6 (N-terminal, pFastBac HTA).
How it was run: (§1)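 His-tagged AGO2 was expressed in Sf9 insect cells by baculovirus, loaded with a synthetic guide RNA, and purified by Ni-NTA and a biotinylated capture oligo. Bound RNA was extracted, reverse-transcribed, barcode-amplified and Illumina-sequenced. Fold enrichment is each sequence's read fraction divided by its input-library read fraction.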

AGO2 WT (phosphosite mutant background), sequence (Q9UKV8 whole entry S387D/S824A/S828D/S831D/S834A): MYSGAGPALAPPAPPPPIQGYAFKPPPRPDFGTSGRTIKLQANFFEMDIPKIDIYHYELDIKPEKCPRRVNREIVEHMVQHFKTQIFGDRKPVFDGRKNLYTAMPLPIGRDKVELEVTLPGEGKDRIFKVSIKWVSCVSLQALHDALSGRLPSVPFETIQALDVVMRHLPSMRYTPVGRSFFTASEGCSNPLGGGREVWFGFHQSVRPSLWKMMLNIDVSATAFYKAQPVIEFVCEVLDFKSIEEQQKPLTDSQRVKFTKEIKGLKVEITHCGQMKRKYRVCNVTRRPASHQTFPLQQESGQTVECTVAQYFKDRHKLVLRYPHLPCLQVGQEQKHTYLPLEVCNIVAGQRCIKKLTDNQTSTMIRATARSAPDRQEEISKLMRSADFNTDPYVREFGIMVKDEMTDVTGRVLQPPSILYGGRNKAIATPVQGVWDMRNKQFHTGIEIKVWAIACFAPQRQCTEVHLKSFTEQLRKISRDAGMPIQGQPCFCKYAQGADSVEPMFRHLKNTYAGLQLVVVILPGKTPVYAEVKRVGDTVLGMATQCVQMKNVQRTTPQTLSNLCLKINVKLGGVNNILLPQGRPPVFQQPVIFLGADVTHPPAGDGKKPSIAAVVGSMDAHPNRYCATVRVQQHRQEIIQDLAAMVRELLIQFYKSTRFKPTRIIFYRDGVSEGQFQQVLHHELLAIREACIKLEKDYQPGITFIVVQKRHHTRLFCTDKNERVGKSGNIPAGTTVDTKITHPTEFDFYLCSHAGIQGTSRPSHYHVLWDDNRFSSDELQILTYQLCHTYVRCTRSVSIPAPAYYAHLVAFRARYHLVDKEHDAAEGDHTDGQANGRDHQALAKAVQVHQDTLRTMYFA

Binder | binding signal
B1 | 85.3 fold enrichment over input
B2 | 0.17 fold enrichment over input
B3 | 0.142 fold enrichment over input
B4 | 0.168 fold enrichment over input
B5 | 0.182 fold enrichment over input
B6 | 0.18 fold enrichment over input
B7 | 0.155 fold enrichment over input
B8 | 0.164 fold enrichment over input
B9 | 0.136 fold enrichment over input
B10 | 0.121 fold enrichment over input
B11 | 5.29 fold enrichment over input
B12 | 0.143 fold enrichment over input
B13 | 0.149 fold enrichment over input
B14 | 0.135 fold enrichment over input
B15 | 0.141 fold enrichment over input
B16 | 0.148 fold enrichment over input
B17 | 0.14 fold enrichment over input
B18 | 0.162 fold enrichment over input
B19 | 0.149 fold enrichment over input

What follows are binders tested against AGO2 L192P (Homo sapiens, UniProt Q9UKV8 1-859, L192P;S387D;S824A;S828D;S831D;S834A) in the same assay as above. Settings: protein: recombinant; tags: His6 (N-terminal, pFastBac HTA).
How it was run: as §1

AGO2 L192P, sequence (Q9UKV8 whole entry L192P/S387D/S824A/S828D/S831D/S834A): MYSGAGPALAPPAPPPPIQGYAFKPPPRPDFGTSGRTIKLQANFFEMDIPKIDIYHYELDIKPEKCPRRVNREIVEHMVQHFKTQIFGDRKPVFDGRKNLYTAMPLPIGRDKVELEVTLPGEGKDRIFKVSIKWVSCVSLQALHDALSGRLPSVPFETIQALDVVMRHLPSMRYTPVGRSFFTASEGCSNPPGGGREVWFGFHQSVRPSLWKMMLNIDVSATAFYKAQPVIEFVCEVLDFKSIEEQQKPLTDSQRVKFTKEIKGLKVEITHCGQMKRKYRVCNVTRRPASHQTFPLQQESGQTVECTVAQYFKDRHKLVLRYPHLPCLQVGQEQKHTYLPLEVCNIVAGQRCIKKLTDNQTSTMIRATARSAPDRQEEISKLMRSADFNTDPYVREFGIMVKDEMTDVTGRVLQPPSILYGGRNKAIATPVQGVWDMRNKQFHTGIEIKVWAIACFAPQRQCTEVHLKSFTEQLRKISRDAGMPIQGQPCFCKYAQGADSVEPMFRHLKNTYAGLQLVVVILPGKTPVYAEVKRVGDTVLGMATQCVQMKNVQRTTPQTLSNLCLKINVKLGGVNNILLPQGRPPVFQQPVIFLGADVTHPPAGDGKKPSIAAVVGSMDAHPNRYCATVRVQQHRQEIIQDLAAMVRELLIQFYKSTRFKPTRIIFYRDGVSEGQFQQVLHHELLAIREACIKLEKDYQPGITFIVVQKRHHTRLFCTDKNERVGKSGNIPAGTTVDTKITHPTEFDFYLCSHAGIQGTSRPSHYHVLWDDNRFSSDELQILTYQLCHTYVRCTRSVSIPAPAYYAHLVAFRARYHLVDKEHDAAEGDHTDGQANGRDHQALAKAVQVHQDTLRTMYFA

Binder | binding signal
B1 | 60.8 fold enrichment over input
B2 | 0.594 fold enrichment over input
B3 | 0.6 fold enrichment over input
B4 | 0.562 fold enrichment over input
B5 | 0.661 fold enrichment over input
B6 | 0.545 fold enrichment over input
B7 | 0.54 fold enrichment over input
B8 | 0.6 fold enrichment over input
B9 | 0.646 fold enrichment over input
B10 | 0.536 fold enrichment over input
B11 | 12.3 fold enrichment over input
B12 | 0.491 fold enrichment over input
B13 | 0.575 fold enrichment over input
B14 | 0.573 fold enrichment over input
B15 | 0.626 fold enrichment over input
B16 | 0.552 fold enrichment over input
B17 | 0.529 fold enrichment over input
B18 | 0.517 fold enrichment over input
B19 | 0.546 fold enrichment over input

Each binder was assayed against AGO2 A367P (Homo sapiens, UniProt Q9UKV8 1-859, A367P;S387D;S824A;S828D;S831D;S834A) in the same assay as above. Settings: protein: recombinant; tags: His6 (N-terminal, pFastBac HTA).
How it was run: as §1

AGO2 A367P, sequence (Q9UKV8 whole entry A367P/S387D/S824A/S828D/S831D/S834A): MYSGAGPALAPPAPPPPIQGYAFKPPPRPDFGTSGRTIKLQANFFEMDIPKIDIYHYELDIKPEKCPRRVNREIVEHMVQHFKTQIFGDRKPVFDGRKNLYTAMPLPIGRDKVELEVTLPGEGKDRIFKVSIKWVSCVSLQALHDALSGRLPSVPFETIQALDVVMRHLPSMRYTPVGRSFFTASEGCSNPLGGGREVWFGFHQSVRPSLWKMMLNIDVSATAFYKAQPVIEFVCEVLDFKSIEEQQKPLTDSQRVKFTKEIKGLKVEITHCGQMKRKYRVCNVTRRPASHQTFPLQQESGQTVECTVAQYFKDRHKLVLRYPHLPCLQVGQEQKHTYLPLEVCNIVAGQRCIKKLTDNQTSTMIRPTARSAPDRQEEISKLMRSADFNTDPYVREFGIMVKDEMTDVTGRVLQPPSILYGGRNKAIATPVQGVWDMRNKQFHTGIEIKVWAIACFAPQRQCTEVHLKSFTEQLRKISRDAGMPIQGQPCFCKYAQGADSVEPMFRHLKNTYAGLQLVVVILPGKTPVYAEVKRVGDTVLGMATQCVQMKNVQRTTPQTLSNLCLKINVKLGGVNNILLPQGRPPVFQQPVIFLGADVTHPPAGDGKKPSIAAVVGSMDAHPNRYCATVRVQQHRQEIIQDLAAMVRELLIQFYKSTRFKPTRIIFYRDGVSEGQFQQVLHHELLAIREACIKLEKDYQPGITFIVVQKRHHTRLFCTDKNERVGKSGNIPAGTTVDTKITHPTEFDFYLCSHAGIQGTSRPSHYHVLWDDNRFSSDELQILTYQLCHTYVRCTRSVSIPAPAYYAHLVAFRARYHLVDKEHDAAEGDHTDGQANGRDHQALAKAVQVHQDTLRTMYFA

Binder | binding signal
B1 | 86.8 fold enrichment over input
B2 | 0.522 fold enrichment over input
B3 | 0.25 fold enrichment over input
B4 | 0.306 fold enrichment over input
B5 | 0.356 fold enrichment over input
B6 | 0.446 fold enrichment over input
B7 | 0.303 fold enrichment over input
B8 | 0.263 fold enrichment over input
B9 | 0.396 fold enrichment over input
B10 | 0.174 fold enrichment over input
B11 | 13.1 fold enrichment over input
B12 | 0.33 fold enrichment over input
B13 | 0.348 fold enrichment over input
B14 | 0.309 fold enrichment over input
B15 | 0.373 fold enrichment over input
B16 | 0.299 fold enrichment over input
B17 | 0.271 fold enrichment over input
B18 | 0.408 fold enrichment over input
B19 | 0.535 fold enrichment over input

What follows are binders tested against AGO2 T357M (Homo sapiens, UniProt Q9UKV8 1-859, T357M;S387D;S824A;S828D;S831D;S834A) in the same assay as above. Settings: protein: recombinant; tags: His6 (N-terminal, pFastBac HTA).
How it was run: as §1

AGO2 T357M, sequence (Q9UKV8 whole entry T357M/S387D/S824A/S828D/S831D/S834A): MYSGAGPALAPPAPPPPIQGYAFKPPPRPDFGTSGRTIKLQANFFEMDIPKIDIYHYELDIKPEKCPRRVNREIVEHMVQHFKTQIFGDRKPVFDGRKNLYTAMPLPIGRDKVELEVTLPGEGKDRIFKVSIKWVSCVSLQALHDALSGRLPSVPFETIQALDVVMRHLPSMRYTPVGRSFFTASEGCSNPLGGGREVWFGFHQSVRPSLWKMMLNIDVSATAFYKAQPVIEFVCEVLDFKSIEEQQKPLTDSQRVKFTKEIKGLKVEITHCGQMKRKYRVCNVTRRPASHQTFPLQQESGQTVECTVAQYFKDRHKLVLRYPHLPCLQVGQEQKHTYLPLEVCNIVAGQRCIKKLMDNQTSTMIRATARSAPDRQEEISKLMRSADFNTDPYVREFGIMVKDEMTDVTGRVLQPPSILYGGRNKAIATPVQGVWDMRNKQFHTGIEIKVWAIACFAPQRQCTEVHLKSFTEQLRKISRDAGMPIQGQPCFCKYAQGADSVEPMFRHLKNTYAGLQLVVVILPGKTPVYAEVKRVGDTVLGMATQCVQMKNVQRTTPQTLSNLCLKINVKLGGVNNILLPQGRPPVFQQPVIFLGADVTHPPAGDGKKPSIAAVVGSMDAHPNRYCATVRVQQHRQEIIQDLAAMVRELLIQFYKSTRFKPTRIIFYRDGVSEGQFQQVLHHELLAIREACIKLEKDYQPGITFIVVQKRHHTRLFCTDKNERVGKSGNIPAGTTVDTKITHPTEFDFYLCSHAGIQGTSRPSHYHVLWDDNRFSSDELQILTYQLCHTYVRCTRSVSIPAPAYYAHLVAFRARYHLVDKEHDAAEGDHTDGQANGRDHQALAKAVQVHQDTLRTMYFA

Binder | binding signal
B1 | 35.6 fold enrichment over input
B2 | 0.649 fold enrichment over input
B3 | 0.636 fold enrichment over input
B4 | 0.561 fold enrichment over input
B5 | 0.65 fold enrichment over input
B6 | 0.623 fold enrichment over input
B7 | 0.599 fold enrichment over input
B8 | 0.699 fold enrichment over input
B9 | 0.62 fold enrichment over input
B10 | 0.643 fold enrichment over input
B11 | 2.94 fold enrichment over input
B12 | 0.457 fold enrichment over input
B13 | 0.655 fold enrichment over input
B14 | 0.582 fold enrichment over input
B15 | 0.697 fold enrichment over input
B16 | 0.682 fold enrichment over input
B17 | 0.646 fold enrichment over input
B18 | 0.614 fold enrichment over input
B19 | 0.617 fold enrichment over input

The binders below were run against AGO2 F182del (Homo sapiens, UniProt Q9UKV8 1-859, S387D;S824A;S828D;S831D;S834A;del182-182) in the same assay as above. Settings: protein: recombinant; tags: His6 (N-terminal, pFastBac HTA).
How it was run: as §1

AGO2 F182del, sequence (Q9UKV8 other isoform, or with tags, fused parts or gaps S387D;S824A;S828D;S831D;S834A;del182-182): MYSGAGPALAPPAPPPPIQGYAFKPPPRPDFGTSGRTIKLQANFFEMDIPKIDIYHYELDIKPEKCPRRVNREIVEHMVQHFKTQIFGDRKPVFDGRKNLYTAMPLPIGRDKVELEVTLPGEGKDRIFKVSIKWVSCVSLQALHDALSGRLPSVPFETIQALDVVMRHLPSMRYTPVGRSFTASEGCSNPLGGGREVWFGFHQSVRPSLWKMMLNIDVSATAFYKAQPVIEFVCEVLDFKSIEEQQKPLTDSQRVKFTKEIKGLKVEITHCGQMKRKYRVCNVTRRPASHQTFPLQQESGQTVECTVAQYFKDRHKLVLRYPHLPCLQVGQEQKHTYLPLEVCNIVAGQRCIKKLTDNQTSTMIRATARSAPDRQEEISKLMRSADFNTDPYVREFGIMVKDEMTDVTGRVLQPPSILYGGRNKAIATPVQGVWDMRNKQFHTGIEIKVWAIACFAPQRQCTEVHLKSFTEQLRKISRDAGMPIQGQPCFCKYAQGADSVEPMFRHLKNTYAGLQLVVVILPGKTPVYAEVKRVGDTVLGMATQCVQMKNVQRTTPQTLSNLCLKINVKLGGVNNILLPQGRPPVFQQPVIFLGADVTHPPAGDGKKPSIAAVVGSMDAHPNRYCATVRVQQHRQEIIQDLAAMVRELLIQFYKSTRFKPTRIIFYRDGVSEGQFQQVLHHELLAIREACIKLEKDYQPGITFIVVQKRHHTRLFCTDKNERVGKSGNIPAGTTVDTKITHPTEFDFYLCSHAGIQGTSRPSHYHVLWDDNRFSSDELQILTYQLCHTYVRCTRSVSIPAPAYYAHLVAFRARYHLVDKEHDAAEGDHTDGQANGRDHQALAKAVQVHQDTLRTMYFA

Binder | binding signal
B1 | 69.5 fold enrichment over input
B2 | 0.604 fold enrichment over input
B3 | 0.799 fold enrichment over input
B4 | 0.786 fold enrichment over input
B5 | 1.01 fold enrichment over input
B6 | 0.898 fold enrichment over input
B7 | 0.697 fold enrichment over input
B8 | 0.666 fold enrichment over input
B9 | 1.33 fold enrichment over input
B11 | 16.9 fold enrichment over input
B12 | 0.887 fold enrichment over input
B13 | 0.82 fold enrichment over input
B14 | 0.842 fold enrichment over input
B15 | 1.09 fold enrichment over input
B16 | 0.701 fold enrichment over input
B17 | 0.747 fold enrichment over input
B18 | 0.832 fold enrichment over input
B19 | 0.426 fold enrichment over input
